Results filed as inconclusive are left out. The source made the active and inactive calls. The call rests on the fitted dose curve; in most records, active means well fitted cell-killing curve with a large enough effect (not every such curve was filed as active); inconclusive means small, poorly fitted or top-dose-only effect, or another doubt; inactive means no such curve, though single readings can be large or run the other way.

This assay is described as follows: qHTS Assay for Agonists of the Relaxin Receptor RXFP1: Cytotoxicity SAR. The settings on record: HEK293-RXFP1 viability, ATPLite luminescence, 72 h; series mostly up to 78.1 µM; activity change, negative = cytotoxicity: at the top concentration. An excerpt: The relaxin hormone is involved in the variety of biological functions in normal tissues and diseases. The role of relaxin is well-established in female reproduction and parturition, mammary gland and endometrial development, maintenance of myometrial quiescence during pregnancy. Relaxin signaling through its G protein-coupled receptor (GPCR) RXFP1 results in ECM remodeling through regulation of collagen deposition, cell invasiveness, proliferation and overall tissue homeostasis. […] Recombinant human relaxin (rhRlx) is currently being tested in clinical trials as a protective agent in congestive heart failure, in treating severe preeclampsia, and as an anti-fibrotic agent in systemic sclerosis. In the primary screen, upon relaxin binding RXFP1 activation leads to the activation of adenylate cyclase (AC) via Gs. cAMP will activate PKA, which phosphorylates many signaling proteins. Thus, detection of cAMP increase is an easy and reliable indication of relaxin receptor activation. To screen for agonists of the relaxin receptor, a HEK293T cell line stably transfected with RXFP1 was used. RXFP1 activation was assayed by changes in cAMP levels as detected with a time-resolved fluorescence energy transfer (TR-FRET) cAMP detection kit. We conducted this followup assay to measure the effect of the lead candidates on cell health by measuring ATP levels (ATPLite). NIH Chemical Genomics Center [NCGC] NIH Molecular Libraries Probe Production Centers Network [MLPCN] MLPCN Grant: R03 MH085705-01A1 Assay Submitter (PI): Alexander Agoulnik
In this assay, the luciferase enzyme catalyzes the conversion of the added substrate D-luciferin to oxyluciferin and light with ATP. Thus, the emitted light is proportional to the ATP concentration. To evaluate the cytotoxic properties of the compounds, HEK293-RXFP1 cells were incubated with compounds for 72 h in growth media (DMEM 10% FBS, 1x Pen/Strep, 0.5 mg/mL G418) in 384-well format. After compound incubation, the levels of ATP in each well were measured with the addition of the ATPLite assay reagent.
In general terms: In qHTS, concentration-response curves come from the screen itself.
Turning to `O=C(Nc1cccc(-c2ccccc2C(F)(F)F)c1)c1ccccc1NC(=O)C1CCCCC1`, the “activity change, negative = cytotoxicity” value is -39.7% (inactive). In the case of `O=C(Nc1ccccc1C(=O)Nc1cccc(C(F)(F)F)c1)c1ccccc1Cl`, the Potency was 11.8 µM (active). As to `CCOc1ccccc1-c1nc2c(C(=O)Nc3cccc(S(=O)(=O)C(F)(F)F)c3)cccc2[nH]1`, the “activity change, negative = cytotoxicity” value was 3.81% (inactive).

Take `COc1ccccc1C(=O)N(C)c1ccccc1C(=O)N(C)c1cccc(C(F)(F)F)c1`: the Potency is 59.3 µM (active). The same measure, in the same setting: as for `CCOc1ccccc1C(=O)Nc1cnccc1C(=O)Nc1cccc(S(=O)(=O)C(F)(F)F)c1`, the figure is 23.6 µM (active). Regarding `COc1ccccc1C(=O)Nc1ccccc1C(=O)Nc1cccc(C(F)(F)F)c1`, the “activity change, negative = cytotoxicity” value is -43.3% (inactive).

As to `CCC(CC)C(=O)Nc1ccccc1C(=O)Nc1cccc(C(F)(F)F)c1`, the Potency is 9.4 µM (active).
